According to PubChem BioAssay (NCATS):
Records with an inconclusive call do not appear. A number with no mark means an inactive call. Calls of active or inactive are those of the source. Calls follow the shape of the dose curve; as a rule, active = well fitted cell-killing curve with a large enough effect; inconclusive = small, poorly fitted or top-dose-only effect; inactive = no such curve, though single readings can be large or run the other way.

Assay: qHTS of pediatric cancer cell lines to identify multiple opportunities for drug repurposing: Primary screen for SJ-GBM2 cells (AID 1347091)
Details: SJ-GBM2 viability, CellTiter-Glo luminescence, 48 h; series mostly up to 46 µM; activity change, negative = cytotoxic: at the top concentration
Text: Drug repurposing or repositioning has been offered as a strategy for drug development in oncology programs. This approach has special potential for childhood cancers and other rare or orphan diseases, where the expected return on new drug development has been a disincentive to pharmaceuticals.
In this project we exploit the poly-pharmacology of drugs to discover new indications via phenotypic screening of a panel of 19 well-characterized cell lines derived from solid tumors seen in children and adolescents. The goal is to identify approved drugs with previously unrecognized anticancer properties that has the potential to reveal new mechanisms and biological processes involved in carcinogenesis or drug resistance. We employed a titration-based paradigm (quantitative high-throughput screening or qHTS), where all compounds were tested at multiple concentrations for their effect on cell viability. Concentration-response curves (CRCs) were derived directly from the primary screen, and both potency and efficacy values were used to identify compounds with robust bioactivity profiles. We screened the NIH Chemical Genomics Center (NCGC) Pharmaceutical Collection (NPC) and Mechanism Interrogation Plate (MIPE) small molecule collections of approved and investigational compounds against these cell lines; and measured metabolically active cells after 48 hours of compound treatment as a proxy for cell viability.
Assay Submitter: Nathalia J. Martinez, National Center for Advancing Translational Sciences, National Institutes of Health, Rockville, MD, USA; email: natalia.martinez@nih.gov
[1] Shen, M et al. Quantitative high-throughput phenotypic screening of pediatric cancer cell lines identifies multiple opportunities for drug repurposing. Oncotarget 2017 Dec 19;9(4):4758-4772. PMID 29435139.
The cells were obtained from University of North Carolina (UNC), Pediatric Preclinical Testing Program (PPT), and Coriell Institute (CI).
qHTS cell viability assay:
Cells were assayed in growth media at a density of 500-1,000 cells/well. Five microliters of cells were dispensed into 1,536-well, white, solid-bottom, TC-treated plates (Greiner Bio One) using a multidrop dispenser and incubated at 37 degrees C, 5% CO2, under a humidified atmosphere for 5 hours. Twenty-three nanoliters of compounds and controls (neutral control DMSO or positive control bortezomib at final concentration of 2.3 µM) were subsequently transferred by Kalypsys pintool. For primary screens, the MIPE collection was tested at 11-point dilutions (final concentrations range from 0.78 nM to 46 µM) and the NPC collection at 8-point dilutions (final concentrations range from 0.59 nM to 46 µM). Compounds tested in follow-up screens were assayed at 11-point dilutions. Cells were incubated for 48 hours, followed by addition of 3 uL of CellTiter-Glo (Promega). After a 15 min incubation at room temperature, samples were analyzed for luminescence intensity using a ViewLux High-throughput CCD imager equipped with clear filters.
Potency is read from the fitted curve at half-maximal effect.

SMILES | activity change, negative = cytotoxic | Potency
Nc1nc2ncc(CNc3ccc(C(=O)N[C@@H](CCC(=O)O)C(=O)O)cc3)nc2c(=O)[nH]1 | 19.8% | –
CCCCCC=CCC=CCCCCCCCC(=O)OCC | 9.76% | –
CC(Cc1ccccc1)(NC(=O)CN)c1ccccc1 (stereo not given) | 25.3% | –
COc1cc(-c2ccc(=O)[nH]n2)ccc1OC(F)F | -23.8% | –
CC(=O)OCC(=O)[C@@]1(OC(C)=O)[C@@H](C)C[C@H]2[C@@H]3C[C@H](F)C4=CC(=O)C=C[C@]4(C)[C@@]3(F)[C@@H](O)C[C@@]21C | -2.14% | –
COc1cc(C=C2CCC/C(=C\c3ccc(O)c(OC)c3)C2=O)ccc1O | – | 23.7 µM (active)
CC1(C)O[C@@H]2[C@@H](CO[C@@]3(COS(N)(=O)=O)OC(C)(C)O[C@@H]23)O1 | 20.9% | –
CC(=O)CC(c1ccc([N+](=O)[O-])cc1)c1c(O)c2ccccc2oc1=O (stereo not given) | 3.55% | –
COc1cc2c(cc1OC)C(=O)C(CC1CCN(Cc3ccccc3)CC1)C2 (stereo not given) | -4.81% | –
OC(CCN1CCCCC1)(c1ccccc1)c1ccccc1 | 3.29% | –
N[C@@H](CCC(=O)N[C@@H](CS)C(=O)NCC(=O)O)C(=O)O | 15.1% [at 16.1 µM] | –
O=C(O)CCCCC(=O)O | 33.5% | –
C[C@H]1[C@H](NC(=O)/C(=N/OC(C)(C)C(=O)O)c2csc(N)n2)C(=O)N1S(=O)(=O)O (stereo in doubt) | 4.38% | –
CN(C)C(=S)SC(=S)N(C)C | 9.24% | –
Cc1c(C(N)=O)cc([N+](=O)[O-])cc1[N+](=O)[O-] | -14.2% | –
CC(=O)Oc1ccc(C(=C2CCCCC2)c2ccc(OC(C)=O)cc2)cc1 | 9.02% | –
CCOC(=O)c1cccc(N)c1 | 13.2% | –
CN=C(NC#N)Nc1ccc(C2=NNC(=O)CC2C)cc1 (stereo not given) | -5.04% | –
Oc1c(I)cc(I)c2cccnc12 | – | 13.3 µM (active)
C[C@@H]1C[C@H]2[C@@H]3CCC4=CC(=O)C=C[C@]4(C)[C@@]3(F)[C@@H](O)C[C@]2(C)[C@H]1C(=O)CO | -9.14% | –

SMILES | activity change, negative = cytotoxic | Potency
CCC(C(=O)OCCN(CC)CC)c1ccccc1 (stereo not given) | 12.4% | –
Cc1ccc(O)c2ncccc12 | 2.81% | –
O=C(COc1ccc(Cl)cc1)N1CCN(Cc2ccc3c(c2)OCO3)CC1 | -3.89% | –
CC(C)n1nc(-c2cc3cc(O)ccc3[nH]2)c2c(N)ncnc21 | – | 0.596 µM (active)
O=C(CCN1CCC(c2ccccc2)C1)c1ccc2c(c1)OCCO2 (stereo not given) | 4.52% | –
Oc1ccc(Cl)c2cccnc12 | 2.29% | –
CCCCCCCCCCCCCCCCOP(=O)([O-])OCC[N+](C)(C)C | – | 8.41 µM (active)
O=S1(=O)c2cccc3cccc(c23)N1CCCN1CCN(c2ccc(F)cc2)CC1 | -24.7% | –
Cc1ccc(C(=O)C(C)CN2CCCCC2)cc1 (stereo not given) | 0.462% | –
C=C1C(=C/C=C2\CCC[C@]3(C)[C@@H]([C@H](C)/C=C/[C@@H](O)C4CC4)CC[C@@H]23)C[C@@H](O)C[C@@H]1O | -1.4% | –
C[C@]12CC[C@@H]3c4ccc(O)cc4CC[C@H]3[C@@H]1C[C@@H](O)[C@@H]2O | 17.2% | –
C[C@]12C=CC(=O)C=C1CC[C@@H]1[C@@H]2[C@@H](O)C[C@@]2(C)[C@H]1CC[C@]2(O)C(=O)CO | -4.39% | –
O=C1OCCN1/N=C/c1ccc([N+](=O)[O-])o1 | 104% | –
COc1c2occc2c(OC)c2c(=O)cc(C)oc12 | 16.1% | –
Oc1ccc(O)cc1 | 9.98% | –
CN1CCN(C(c2ccccc2)c2ccccc2)CC1 | 0.845% | –
CNCC[C@@H](Oc1ccccc1C)c1ccccc1 | 9.45% | –
CCN1CCCC1=O | 8.94% | –
Cc1onc(-c2c(Cl)cccc2Cl)c1C(=O)N[C@@H]1C(=O)N2[C@@H]1SC(C)(C)[C@@H]2C(=O)O | -0.183% | –
CCCCCCCCCCCCCCCCCC(=O)OCC(O)CO (stereo not given) | 32.5% | –
